L major viab = Leishmania major promastigote growth inhibition; Leishmania major promastigotes, resazurin fluorescence viability; inhibition, % at 10 µM; actives 9% (n = 200,000); in the data active means inhibition above about 50%;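 further: promastigotes grown with compound for 44 hours at 28 °C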
WT yeast gro inh = growth inhibition of WT yeast, mitochondrial fusion screen | inhibition, % at 10 µM | actives 2.1% (n = 190,000) | mitochondrial fusion phenotypic screen, WT strain | AID 1362; in the data active means inhibition above about 58%; tested in S. cerevisiae
Arbovirus inh = blocks arbovirus infection. arbovirus infection cell-based antiviral screen. AID 1251. inhibition, % at 10 µM. actives 0.37% (n = 200,000); in the data active means inhibition above about 30%
CHOP inh = blocks CHOP induction under ER stress; CHO-K1 CHOP-promoter luciferase, tunicamycin-induced, 15-18 h; inhibition, % at 10 µM; actives 3.8% (n = 220,000); AID 2732;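 active means compounds that reduced the stress-induced luciferase reporter signal by more than about 70% of percent inhibition, limit read from the data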;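 further: 0% = tunicamycin plus vehicle and 100% = wells without tunicamycin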
Numbers without * were called inactive; . = no result given. Hits are enriched below; roughly 12% of the tested compounds scored in any of these assays.

SMILES	L major viab	WT yeast gro inh	Arbovirus inh	CHOP inh
Cc1cccc(C)c1NC(=O)COC(=O)CCC(=O)c1cccs1	-7	-7	17	-2
CCCCCCCSc1nnc(N)s1	.	.	.	-1
Cc1onc(-c2ccccc2)c1C(=O)Nc1nnc(COc2ccc(Cl)cc2)s1	-5	63*	15	89*
O=C(CC1Sc2ccccc2NC1=O)NCc1ccccc1 (centres undefined)	.	.	.	16
N/C(=N\c1nc2c(c(=O)[nH]1)CCC2)Nc1ccccc1	73*	1	1	-8
COc1ccc(CC2S/C(=N/N=C/c3ccccc3O)NC2=O)cc1 (centres undefined)	.	.	.	70*
COc1ccc2c(c1)-c1nc(NC(=O)c3ccco3)sc1CC2	6	36	-3	-17
Cc1c(C#N)c(NC(=O)CCl)n(Cc2cccs2)c1C	80*	-20	-11	53
Nc1ccc2c(c1)Nc1ccccc1CC2	-3	-6	-2	13
CCSC(N)=Nc1ccc(C(F)(F)F)cc1	.	.	.	-12
CCNc1nn2ccccc2c1/C=C(\C#N)C(=O)OCC	.	.	.	13
CC(=O)NCCn1c(SCc2ccc(C)cc2)nc2ccccc2c1=O	7	65*	-5	34
Cc1ccc2c(c1)C1CCCC3C1N2CC(=O)N3Cc1ccccc1 (centres undefined)	3	26	32*	50
Cc1cccc(OCC(=O)N/N=C\c2cn(C)c3ccccc23)c1	9	12	2	55
O=C(CSc1ncn(-c2ccccc2)n1)Nc1nc(-c2ccccc2)cs1	-5	3	-3	42
COCCSc1ccccc1C(=O)Nc1ccc2c(c1)OCO2	-5	-16	8	-18
CC1(C)Oc2ccc(/C=C/C(=O)N3CCOCC3)c(O)c2C(N2CCOCC2)C1O (centres undefined)	-7	-7	2	-19
O=C(NCc1cccc(Cl)c1)c1ccc(S(=O)(=O)Nc2cccc(C(F)(F)F)c2)cc1	64*	-17	-14	90*
Clc1ccc(C2=Nn3c(nnc3-c3cc(-c4ccccc4)n[nH]3)SC2)cc1	13	97*	-3	-27
Cc1ccc(S(=O)(=O)c2c(N)n(NC(=O)C3CC3)c3nc4ccccc4nc23)cc1	3	1	11	-3
CC1(C(=O)OCC(=O)Nc2ccc3ccccc3c2)CC1(Cl)Cl (centres undefined)	10	66*	3	51
CCOc1ncccc1C(=O)OCC(=O)c1ccc(C)c(C)c1	-1	7	6	12
COc1ccc(C(C(=O)NC2CCCC2)N(C(=O)c2snc(-c3ccc(F)cc3)c2N)c2ccc(OC)cc2)cc1 (centres undefined)	63*	4	-24	17
N#C/C(=C/c1ccco1)c1nc2ccccc2s1	57*	30	2	4
CCCCC/C=C\CC(O)/C=C/c1cccc(CC(O)CCCCO)n1 (centres undefined)	.	.	.	11
SMILES	L major viab	WT yeast gro inh	Arbovirus inh	CHOP inh
COc1cccc(CC2(CO)CCCN(Cc3cc4ccccc4[nH]3)C2)c1 (centres undefined)	74*	16	-3	7
Clc1ccc(-c2ccc(/C=N/Nc3cc(N4CCOCC4)nc(N4CCOCC4)n3)o2)cc1	35	60*	-27	5
Cc1cc(=O)oc2cc(OCc3ccc(C(=O)OCC(=O)Nc4ccccc4OC(F)F)cc3)ccc12	-7	-8	-3	26
COc1ccc(CCNc2oc(-c3cccc4ccccc34)nc2P(=O)(OC)OC)cc1OC	4	-9	1	5
O=C(O)c1ccc(N/N=C/c2cc3cc4c(cc3nc2Cl)OCCO4)cc1	.	.	.	11
Nc1c(S(=O)(=O)c2cccs2)c2nc3ccccc3nc2n1/N=C/c1cccc(O)c1	58*	14	-29	89*
O=C1N/C(=N/N=C/c2ccccc2O)SC1Cc1ccc(F)cc1 (centres undefined)	.	.	.	90*
CC(=O)NNC(=S)NC(=O)c1cccc([N+](=O)[O-])c1	68*	11	-3	32
S=C(NCCc1ccccc1)N1CCn2cccc2C1c1cccnc1 (centres undefined)	95*	10	1	1
CCOc1ccc(NC(=O)NNC(=O)c2ccc(CC)s2)cc1	-8	7	5	4
Clc1ccc(CSc2nnc(-c3ccccn3)n2Cc2ccco2)c(Cl)c1	5	60*	5	82*
Cc1ccc(-n2c(=O)[nH]c3cc(C(=O)NC4CCN(Cc5ccccc5)CC4)ccc3c2=O)cc1	0	4	3	16
Cc1cccc(OCCCCCn2ccnc2)c1	100*	12	5	30
Cc1ccc(NC2=C(Cl)C(=O)OC2OC(=O)c2ccccc2)c(C)c1 (centres undefined)	7	23	7	74*
CCn1cc(-c2n[nH]c(=S)n2-c2ccc(C)cc2Br)c(=O)c2ccc(C)nc21	.	.	.	2
CC1=CC(=O)c2ccccc2C1=O	-1	47	-44	33
CCOc1cc(CNCCc2ccc(S(N)(=O)=O)cc2)ccc1OCc1ccc(Cl)cc1	101*	8	-44	89*
